# According to the supplement of paper PMC6555819:
# System: VDR:RXRa (NR concentration 270 nM, RXRa partner concentration 90 nM)
# Assay: PBM binding z-score (relative to random genomic background probes); higher = stronger binding; sequences stand for … in GC…GCGATTGACAGCGTAGAATGAAGG
# Method: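 Protein-binding microarray (Agilent 4x180K custom design, double-stranded 60-nt probes: 5' GC cap, 34-nt variable region, 24-nt constant primer region; full probe sequence given). Purified or IVT nuclear receptor:RXRα heterodimers (3:1 NR:RXRα, mostly 270:90 nM) or homodimers were incubated for 1 h in PBS with 2% milk and no ligand, then detected with Alexa488 antibodies. Fluorescence from o1-orientation probes (~5 replicates averaged) was converted to z-scores against 500 random hg19 background probes. Variable regions are seed direct-repeat (DR0–DR5) sites, all their single-nucleotide variants and half-site ablations.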
row,Sequence,PBM binding z-score
1,CCTACTGGGCCATTCAGAGGGCATTGATCATATG,0.0939
2,CGAACTAGGTCATCCAGGTCAGTGAATACATTGA,6.41
3,AGCGAAAGGTCGAGGTGAGTATAGAGAAAGGGAA,2.71
4,GCTGCTAGGTCAACTGATGGTCAACTAAAGCTCG,2.07
5,CGTCTAAGGTCATAGGAGGTCAGTGAAGACAGAT,6.86
6,ATTTGTAGGTTACATCCGGGTCATTCAGGCTATG,4.68
7,TAGCCTAGGTCATTCAGGGGCCAGCATAGAAAGC,2.97
8,ACTCGGTGGACAAAGGTCAGAGCTACGCCAGTGA,2.91
9,CCTTACGGGTCACTCCAGGTCATAGCATCGGAGT,5.95
10,CGAACTAGGTCATTGACAGGACAGTGGATAGTAA,2.15
11,AGAATGAGATTACCAAAGATCAGGGAAACGCTTG,-0.0977
12,GCTGCTAGGTCAACTGATGGTCATCTAAAGCTCG,2.28
13,CTATGTAGGTTACGGGGGTCATTCAGTTTGAAAG,7.72
14,TGTCAAAGTTCAAAGGTGACGTAAGTATCCACAC,5.65
15,CTATGTGGGTTAAGGGGGTCATTCAGTTTGAAAG,7.5
16,GCTTAAGGGTCAAAGGTTATAGCATGAATAGAAT,6.45
17,AATACAGGGTCACGAGGCCAGAGTAGGTACGAAT,5.41
18,AGTCAAAGTGCATCTAGGTAACGTAAGATATGCT,0.567
19,ATATGTAGGTTACATCCGGGTCATCCAGGCTATG,4.14
20,TCTAGTCGGTCAAAGGTCACACACTCGAAATGCG,5.65
